Activity calls are given as the source filed them. Where a call stands in place of a potency, no number is given. The call rests on the fitted dose curve; in most records, active means well fitted curve in the direction sought with a large enough effect; inconclusive means small, poorly fitted or top-dose-only effect, or another doubt; inactive means no such curve, though single readings can be large or run the other way.

Sequence of Hexokinase-4 (Homo sapiens) + Glucokinase regulatory protein (Homo sapiens) (P35557 whole entry, looked up): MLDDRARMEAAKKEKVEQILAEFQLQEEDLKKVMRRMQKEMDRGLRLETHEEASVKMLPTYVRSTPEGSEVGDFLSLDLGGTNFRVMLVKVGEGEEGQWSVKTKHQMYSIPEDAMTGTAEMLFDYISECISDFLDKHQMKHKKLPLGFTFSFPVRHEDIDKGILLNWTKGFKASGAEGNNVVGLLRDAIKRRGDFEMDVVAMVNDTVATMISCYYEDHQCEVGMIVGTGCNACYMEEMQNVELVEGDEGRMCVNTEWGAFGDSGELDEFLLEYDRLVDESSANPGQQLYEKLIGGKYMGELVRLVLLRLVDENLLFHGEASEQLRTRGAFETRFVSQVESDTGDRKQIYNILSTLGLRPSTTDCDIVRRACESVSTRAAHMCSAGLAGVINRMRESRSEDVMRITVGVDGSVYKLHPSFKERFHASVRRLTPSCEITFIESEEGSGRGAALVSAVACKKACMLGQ
Sequence of Hexokinase-4 (Homo sapiens) + Glucokinase regulatory protein (Homo sapiens) (Q14397 whole entry, looked up): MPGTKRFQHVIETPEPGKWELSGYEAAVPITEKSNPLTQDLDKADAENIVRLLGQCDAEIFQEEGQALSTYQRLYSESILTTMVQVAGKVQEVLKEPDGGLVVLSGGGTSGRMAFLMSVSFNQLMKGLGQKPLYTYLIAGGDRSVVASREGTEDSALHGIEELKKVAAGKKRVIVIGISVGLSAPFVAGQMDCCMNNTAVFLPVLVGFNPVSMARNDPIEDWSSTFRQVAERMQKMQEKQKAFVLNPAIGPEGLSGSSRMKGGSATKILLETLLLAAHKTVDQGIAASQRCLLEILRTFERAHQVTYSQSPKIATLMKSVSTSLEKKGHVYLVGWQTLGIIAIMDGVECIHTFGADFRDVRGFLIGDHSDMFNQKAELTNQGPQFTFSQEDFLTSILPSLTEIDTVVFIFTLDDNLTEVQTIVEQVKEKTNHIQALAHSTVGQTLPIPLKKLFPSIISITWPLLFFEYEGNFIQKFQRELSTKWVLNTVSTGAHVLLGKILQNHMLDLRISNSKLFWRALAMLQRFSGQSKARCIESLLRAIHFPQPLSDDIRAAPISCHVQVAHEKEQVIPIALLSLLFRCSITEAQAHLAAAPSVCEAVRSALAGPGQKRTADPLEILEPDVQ

This assay concerns the target Hexokinase-4 (Homo sapiens) + Glucokinase regulatory protein (Homo sapiens) (UniProt P35557+Q14397). As to the kind of experiment: qHTS assay for inhibitors of recombinant human GCK-GKRP interaction: ADP-Glo assay (AID 743206). As to conditions: ADP-Glo luminescence, 60 min; series mostly up to 76.9 µM. The source says:
Glucokinase (GCK) is a glucose sensor in hepatocytes and pancreatic beta-cells. Hepatic GCK is regulated by glucokinase regulatory protein (GKRP), which is predominantly localized to the liver. GKRP binds to GCK inhibiting its activity in the fasting state while in the presence of glucose the GKRP is displaced. There is an additional layer of regulation by fructose 1-phosphate and fructose 6-phosphate, which inhibit and enhance the GCK-GKRP interaction, respectively. GCK plays a role in glucose homeostasis and there is an interest in the development of strategies to activate GCK to lower blood glucose levels in type 2 diabetes. To date the majority of effort has focused on direct activation of GCK and the assays developed herein look to activate GCK by inhibiting its binding to GKRP. A compound that inhibits the interaction of GCK with GKRP could be important for the treatment of diabetes and can also be used as a tool compound to further elucidate GCK-GKRP biology. To that end, we have developed a sensitive HTS biochemical assay where in GCK activity is coupled to luciferase to interrogate the GCK-GKRP interaction. This assay was screened against a small compound library to look for modulators of activity.
2 uL of 15 nM GST-GCK and 15 nM FLAG-GKRP proteins with 2 uM S6P (columns 1-2, 4-48; Millipore, Billerica, MA) are dispensed into Greiner, white solid-bottom 1536-well assay plates; columns 3 receive buffer without GCK as a control for maximum inhibition. Compounds (23 nL) are then transferred via Kalypsys pin tool equipped with 1536-pin array (10 nL slotted pins, V&P Scientific, San Diego, CA). The library compounds are in columns 5-48 and columns 1-4 serve as controls with DMSO in columns 1 and 3 and 26 mM 1:1.5 fold serial of gluckokinase activator (GKA-EMD) in column 2 and 26 mM of the glucokinase activator (GKA-EMD) in column 4. Following addition of compound, 1 uL of ATP […] is added, and the plate is incubated for 60 minutes at room temperature. The amount of ADP is then quantified by the ADP-Glo Kit (Promega, Madison, WI). First, 2 uL of the first kit reagent is added, and the reaction is incubated for 45 minutes; then, 4 uL of the second kit reagent are added and the reaction is incubated for 30 minutes at which time the luminescence is read on a Viewlux plate reader (Perkin-Elmer, Waltham, MA). The final concentration of reagents in the reaction are 0.4 mM ATP, 25 mM Hepes pH 7.6, 25 mM KCl, 2 mM MgCl2, 1 mM DTT, 0.025% BSA, 0.01% Tween 20, 5 mM glucose. Data are normalized to DMSO-treated control columns with (maximum signal) and without (minimum signal) enzyme.
A general note: qHTS replaces the single test concentration by a dilution series.
Consider `Cn1ncc(S(=O)(=O)Cc2ccccc2)c(Br)c1=O`, for which the Potency result was “inactive”.

`O=C1O/C(=C/Br)CCC1c1cccc2ccccc12` (stereo not given): the Potency result was “inactive”.

For `CNC(=O)[C@H]1O[C@@H](n2cnc3c(NCc4cccc(I)c4)ncnc32)[C@H](O)[C@@H]1O`, the Potency result is “inactive”.

On to `O=C(O)/C=C/C(O)c1ccc(Cl)cc1` (stereo not given), for which the Potency result was “inactive”.

In the case of `Ic1ccc(N2CCN(Cc3c[nH]c4ncccc34)CC2)cc1`, the Potency result was “inactive”.

As for `Nc1nc(Cl)nc2c1ncn2[C@@H]1O[C@H](CO)[C@@H](O)[C@H]1O`, the Potency entry was “inactive”.

With `Cc1ccc(C(=O)O[C@H](C(=O)O)[C@@H](OC(=O)c2ccc(C)cc2)C(=O)O)cc1` (tested in a mixture with another compound), the Potency entry is “inactive”.

On to `O=S(=O)(c1cccc2c(I)cccc12)N1CCCNCC1`, for which the Potency result was “inactive”.

On to `Cn1c(=O)c2[nH]c(-c3ccccc3)nc2n(C)c1=O`, for which the Potency entry is “inactive”.

Consider `CC12C(=O)OC(=O)C1(C)C1CCC2O1` (stereo not given), for which the Potency entry is “inactive”.

As for `N#C/C(=C\c1ccc(O)c(O)c1)C(=O)NCc1ccccc1`, the Potency entry was “inactive”.

On to `C=CC(N)CCC(=O)O` (stereo not given), for which the Potency result was “inactive”.

Turning to `CCOC(=O)C1=C(C)NC(C)=C(C(=O)OCC)C1c1c(F)c(F)c(F)c(F)c1F`, the Potency result was “inactive”.

On to `CCC1C(=O)OCC1Cc1cncn1C` (stereo not given), for which the Potency entry is “inactive”.

Consider `Cc1ccc(S(=O)(=O)/C=C/C#N)cc1`, for which the Potency result is “inactive”.

Turning to `Cc1cc(NC(=O)Nc2ccc3c(ccn3C)c2)sn1`, the Potency result was “inactive”.

In the case of `O=C(Nc1ccccc1)c1cc([N+](=O)[O-])ccc1Cl`, the Potency result was “inactive”.

As to `NC(CCCP(=O)(O)O)C(=O)O` (stereo not given), the Potency entry is “inactive”.

Take `Nc1ncnc2c1ncn2[C@@H]1O[C@H](COP(=O)(O)OP(=O)(O)OP(=O)(O)OP(=O)(O)OC[C@@H]2O[C@H](n3cnc4c(N)ncnc43)[C@@H](O)[C@H]2O)[C@@H](O)[C@H]1O`: the Potency result is “inactive”.

Turning to `CNc1ncnc2c1ncn2[C@@H]1O[C@H](CO)[C@@H](O)[C@H]1O`, the Potency entry is “inactive”.

On to `C[N+](C)(C)CCOP(=O)(O)OP(=O)([O-])OC[C@H]1O[C@@H](n2ccc(N)nc2=O)[C@H](O)[C@@H]1O`, for which the Potency entry is “inactive”.

With `CN(C)C(N)=NCCC[C@H](N)C(=O)O`, the Potency entry was “inactive”.

In the case of `C=C[C@@H]1CN2CC[C@@H]1C[C@H]2[C@H](O)c1ccnc2ccc(OC)cc12`, the Potency entry was “inactive”.

Consider `CNCC[C@H](Oc1ccc(C(F)(F)F)cc1)c1ccccc1`, for which the Potency result was “inactive”.

Turning to `Brc1c(Br)c(Br)c2n[nH]nc2c1Br`, the Potency entry was “inactive”.

Turning to `NC(=O)C1=CN(C2OC(COP(=O)(O)OP(=O)(O)OC[C@H]3O[C@@H](n4cnc5c(N)ncnc54)[C@H](OP(=O)(O)O)[C@@H]3O)C(O)C2O)C=CC1` (stereo not given in full), the Potency entry was “inactive”.

For `Oc1ccccc1O`, the Potency result was “inactive”.

On to `CCCn1c(=O)c2[nH]c(-c3ccc(OCC(=O)NCCN)cc3)nc2n(CCC)c1=O`, for which the Potency entry is “inactive”.

As for `COc1cccc(C(=O)NCCN2CCN(c3ccc(Cl)cc3)CC2)c1`, the Potency entry is “inactive”.

As for `Nc1nc(SCc2ccc([N+](=O)[O-])cc2)c2ncn([C@@H]3O[C@H](CO)[C@@H](O)[C@H]3O)c2n1`, the Potency entry is “inactive”.

For the molecule `COc1cccc(OC)c1OCCNCC1COc2ccccc2O1` (stereo not given), the Potency result was “inactive”.

As for `COc1cc(C(O)CO)ccc1OS(=O)(=O)O` (stereo not given), the Potency result was “inactive”.

As to `CC(COc1ccc(/C=C/c2ccccc2)cc1)[N+](C)(C)C` (stereo not given), the Potency entry was “inactive”.

Consider `COc1cc2c(CCNC(C)=O)c[nH]c2cc1Cl`, for which the Potency result is “inactive”.

In the case of `CCc1c(C(=O)NCCc2ccc(N3CCCCC3)cc2)[nH]c2ccc(Cl)cc12`, the Potency result was “inactive”.

As for `CCOC(=O)N1CCN(/[N+]([O-])=N/Oc2ccc([N+](=O)[O-])cc2[N+](=O)[O-])CC1`, the Potency result was “inactive”.

Take `CN1CC(=O)N/C1=N/C(=O)Nc1cccc(Cl)c1`: the Potency result is “inactive”.

Take `CCCCCCCCCCCCCCCCCCNC(=O)OCC(COP(=O)([O-])OCC[n+]1ccsc1)OC` (stereo not given): the Potency entry was “inactive”.

As to `CCCCCCCC/C=C\CCCCCCCC(=O)NCCO`, the Potency entry was “inactive”.

Consider `Oc1cc(O)cc(/C=C/c2ccc(O)c(O)c2)c1`, for which the Potency result is “inactive”.

Source of the values: PubChem BioAssay (NCATS).
